Screens deposited in PubChem by National Center for Advancing Translational Sciences (NCATS).
In the library only some 1.9% were active in any assay of this set; here they are far more common.
aSyn rescue: qHTS of alpha-syn Inhibitors | Yeast expressing alpha-synuclein, growth rescue, BacTiter-Glo, 24 h | Potency, µM (titrated, usually from 46.1 µM), for inactives: at the highest dose growth rescue (activation), usual class: activators | actives 0.14% (n = 370,000); further: potency means the concentration at half of the fitted maximal effect; % of control where 0% means no effect; nearly all actives have a fitted effect of over 65% in size
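Screening used galactose-induced yeast with toxic alpha-synuclein levels, exposed to compound for 24 hr at 30 deg C. Cell growth, read with BacTiter-Glo luminescence, gave the measured signal.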
Abeta rescue: qHTS for compounds that reverse cellular toxicity of Amyloid beta (A-beta) peptide in yeast: Primary Screen. yeast expressing A-beta42, growth rescue, OD600, 48 h; response scale: 0% DMSO, 100% iron-clioquinol control. Potency, µM (top dose mostly 46.1 µM), usual class: activators. actives 0.063% (n = 410,000). AID 1347071, 2019; further: potency means the concentration at half of the fitted maximal effect; nearly all actives have a fitted effect of over 55% in size
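Yeast growth medium received pinned compounds, then yeast cells expressing toxic A-beta were added; plates incubated at 30 C for 48 hr. Growth read as absorbance at 600 nm, normalized to DMSO and equimolar FeCl3 plus clioquinol controls.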
TDP-43 yeast inh: qHTS of TDP-43 Inhibitors | TDP-43 expressing yeast growth rescue, BacTiter-Glo, 24 h | Potency, µM (top dose mostly 46.1 µM), without a hit: at the top dose growth rescue (activation), actives largely listed as activators | actives 1.8% (n = 410,000) | AID 652104, 2013; further: potency means the concentration at half of the fitted maximal effect; % of control where 0% means no effect; nearly all actives have a fitted effect of over 50% in size
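Galactose-induced TDP-43 yeast, OD600=0.02, compound pinned; 24 hr, 30 deg C; BacTiter-Glo luminescence for growth. Inhibitors of TDP-43 toxicity read as activators.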
LDHA inh: qHTS assay for inhibitors of human lactate dehydrogenase; L-lactate dehydrogenase A chain (Homo sapiens), P00338; purified LDHA, NADH/diaphorase-resazurin fluorescence; hits give low values; activity change, % (values are at about 110 or 230 µM); actives 0.15% (n = 480,000); AID 1347041, 2019; in the data active means activity change below about -30%; inconclusive means mostly about -25% to -30%;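 further: plate controls were DMSO wells for no effect and wells without enzyme for full effect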
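Remaining NADH was detected by diaphorase (0.133 mg/mL) converting 37 µM resazurin to fluorescent resorufin, read at 0 and 20 minutes. The preceding 5-minute room-temperature reaction used 2 nM LDHA, 0.2 mM sodium pyruvate and 0.06 mM NADH at pH 7.4.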
PTHR1 ag: qHTS for PTHR1 Agonists: Primary Screen. HEK293 GP2 PTHR1 cells, GloSensor cAMP luminescence, 1 h. Potency, µM (top dose mostly 115 µM), without a hit: at the highest dose activation, usual class: activators. actives 0.075% (n = 410,000). Parathyroid hormone/parathyroid hormone-related peptide receptor (Homo sapiens), Q03431. AID 743266, 2014; further: potency means the concentration at half of the fitted maximal effect; nearly all actives have a fitted effect of over 55% in size
Target sequence (Q03431 whole entry, looked up): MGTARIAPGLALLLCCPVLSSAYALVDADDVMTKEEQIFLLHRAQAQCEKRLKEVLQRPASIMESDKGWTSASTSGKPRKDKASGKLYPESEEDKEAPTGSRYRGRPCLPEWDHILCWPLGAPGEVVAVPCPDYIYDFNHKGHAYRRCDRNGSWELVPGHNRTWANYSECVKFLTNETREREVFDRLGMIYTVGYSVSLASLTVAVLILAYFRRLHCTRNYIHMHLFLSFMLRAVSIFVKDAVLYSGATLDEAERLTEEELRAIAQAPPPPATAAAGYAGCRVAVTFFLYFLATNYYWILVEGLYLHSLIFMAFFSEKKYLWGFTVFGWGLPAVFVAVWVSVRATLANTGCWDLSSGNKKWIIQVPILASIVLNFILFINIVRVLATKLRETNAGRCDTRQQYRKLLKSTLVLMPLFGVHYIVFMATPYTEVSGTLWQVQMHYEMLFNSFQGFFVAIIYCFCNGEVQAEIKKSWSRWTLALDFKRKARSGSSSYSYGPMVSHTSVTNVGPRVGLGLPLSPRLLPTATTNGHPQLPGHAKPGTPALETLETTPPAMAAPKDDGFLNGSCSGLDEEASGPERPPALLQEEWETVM
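HEK-293-derived GP2 cells expressing PTHR1 and a GloSensor cAMP reporter, 3,000/well, plated overnight, given luciferin plus IBMX (each 0.5 mM as added) for 1 h at 37 °C, then compound for 1 h at 37 °C. Luminescence was read after 15 min at room temperature.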
FUS suppressor: qHTS for Suppressors of FUS Proteinopathy: Primary screen using FUS-linked yeast assay; S. cerevisiae FUS-expressing, growth rescue, OD600, 24 h; Potency, µM (doses to about 76.6 µM), usual class: activators; actives 0.24% (n = 390,000);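 further: potency means the concentration at half of the fitted maximal effect; plate controls were DMSO vehicle for no effect and reference control for full effect; nearly all actives have a fitted effect of over 55% in size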
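Yeast expressing FUS under galactose induction, OD 0.005 in 2% galactose medium; compounds in a dilution series, 24 h at 30C. Growth rescue by absorbance at 600 nm; CP55940 positive control, DMSO negative.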
* hit, by the source's call; i = inactive; ? = inconclusive; . = no result given; ! = not active in a repeat; [ ] = another dose, or the depositor's remark. Unless noted, the call rests on the fitted dose curve; in most records, active means well fitted curve in the direction sought with a large enough effect; inconclusive means small, poorly fitted or top-dose-only effect, or another doubt; inactive means no such curve, though single readings can be large; an effect the other way counts as inactive or inconclusive.

SMILES | aSyn rescue | Abeta rescue | TDP-43 yeast inh | LDHA inh | PTHR1 ag | FUS suppressor
CC(=O)c1cccc(NC(=O)c2csc(-n3nc(C)cc3C(F)(F)F)n2)c1 | -4% | i | 13% | 0 | -6% | i
COC(=O)c1cnn2c3c(c(C)nc12)CCCC3 | 0% | i | -17% | 0 | -2%[57.5 µM] | i
COc1ccc(-n2cnc3scc(-c4ccccc4)c3c2=O)cc1 | -1% | i | 11µM* | -2 | -6% | i
Cc1ccc2oc(C(=O)N(Cc3ccc(F)cc3)C3CCS(=O)(=O)C3)cc(=O)c2c1 (stereo not given) | . | . | . | 5 | . | .
C/C=C/C=C/C(=O)NCc1ccc(OC)cc1 | . | . | . | 8 | . | .
O=C(Nc1sc2c(c1C(=O)O)CCCCC2)c1ccco1 | -69% | i | ? | -42*! | -29%[57.5 µM] | i
Cc1nc2ccccc2c2nc3ccccc3n12 | ? | i | 13µM* | 0 | -3%[57.5 µM] | i
Cc1onc(-c2ccccc2Cl)c1C(=O)Nc1ccc(-n2nncc2-c2ccco2)cc1 | 10% | i | -14% | -3 | i | 8.9µM*
Cc1nc(C)c(-c2csc(Nc3ccccn3)n2)s1 | -21% | ? | 35µM* | -2 | -48% | i
O=C1CCCC2=C1C(c1ccccc1F)Nc1nonc1N2 (stereo not given) | . | . | . | -3 | . | .
CCc1cccc(CC)c1NC(=O)CCn1cnc2c1c(=O)n(C)c(=O)n2C | . | . | . | -6 | . | .
O=C(Nc1ccc2oc(-c3cccc4ccccc34)nc2c1)c1ccc2c(c1)OCCO2 | . | . | . | -16 | . | .
CC(Sc1nnc(COc2ccc(Cl)cc2)n1C)C(=O)c1ccc(Cl)cc1 (stereo not given) | . | . | . | 7 | . | .
CC(C)=CC1C(C(=O)Nc2ccc(C)cc2C)C1(C)C (stereo not given) | . | . | . | -5 | . | .
CCCCC(=O)NNC(=S)NC(=O)c1cccc([N+](=O)[O-])c1 | ? | i | 14µM* | -3 | -3% | i
CCC(=O)Nc1ccc(NCc2ccc(-c3ccccc3)cc2)cc1 | 0% | i | 13µM* | 8 | -31% | i
Cc1c(C(=O)Nc2ccc(N3CCOCC3)cc2)oc2ccccc12 | -7% | i | 7.9µM* | -3 | -10%[57.5 µM] | i
COC(C/C=C/C(=O)COCc1ccccc1)OC | 6% | i | 13µM* | 4 | -38% | i
O=S1(=O)c2ccccc2N(Cc2ccccc2Cl)c2ccccc21 | . | i | 6.3µM* | 1 | -10% | i
Cc1cc(=O)n(CC=C(Cl)Cl)c2ccccc12 | 8% | i | 13µM* | 0 | -2%[57.5 µM] | ?
O=C(O)CCSc1ccccc1F | . | . | . | 4 | . | .
O=C(c1cc(-c2ccccc2Cl)nc2ccccc12)N1CCCC1 | . | . | . | -2 | . | .
CC(C)(C)c1cc(Cl)c(O)c(NC(=S)NC(=O)c2cccnc2)c1 | 11% | ? | 8.9µM* | 0 | -2% | i
CCOc1ccccc1C(=O)Nc1ccc2nc(N3CCN(c4ncccn4)CC3)cc(C)c2c1 | -15% | i | 18µM* | -3 | -36% | i
COc1ccc(/C=C(/C#N)C(=O)c2c[nH]c3cccc(C)c23)cc1 | . | . | . | 42 | . | .
SMILES | aSyn rescue | Abeta rescue | TDP-43 yeast inh | LDHA inh | PTHR1 ag | FUS suppressor
C[C@H](CO)N1C[C@H](C)[C@@H](CN(C)C(=O)Nc2ccc(C(F)(F)F)cc2)Oc2ccc(NC(=O)Nc3ccc(C(F)(F)F)cc3)cc2C1=O | 2% | i | ? | 4 | -17% | ?
O=C(Nc1ccccc1)N1CCN(c2nc(-c3ccccc3)ns2)CC1 | -3% | i | 11µM* | -6 | -30% | i
CC(C(=O)Nc1ccccc1C(F)(F)F)n1nc(-c2ccccc2)c2c(c1=O)CCCC2 (stereo not given) | . | i | 35µM* | 2 | i | i
CCCCC(=O)NCc1ccc(-c2nc3ccccc3s2)cc1 | . | . | . | -30* | . | .
Cc1n[nH]c(=S)n1/N=C/c1ccc(OCc2ccc(Cl)cc2)cc1 | 1% | i | ? | -3 | ? | i
O/N=C/Cc1[nH]c2ccccc2c1-c1ccccc1 | -6% | i | 16µM* | -11 | -12% | i
CCCCC(=O)NC(Nc1ccccc1F)(C(F)(F)F)C(F)(F)F | . | . | . | 4 | . | .
COC(=O)c1sc2nc(N3CCOCC3)c3c(c2c1N)CCN(C)C3 | . | . | . | 4 | . | .
CCc1c(-c2ccccc2)nc2ccccc2c1C(=O)NCc1ccc(C)cc1 | . | i | 35µM* | -9 | -37% | ?
Oc1cccc(-n2nnnc2SCc2ccccc2F)c1 | -5% | i | 22µM* | -16 | -11% | i
Cc1ccc(OCC(=O)Nc2nc(-c3ccccn3)cs2)c(C)c1 | 22µM* | i | ? | 1 | i | i
COc1ccc(N2CCN(C(=O)c3nc(SC)ncc3Cl)CC2)cc1 | . | i | 20µM* | 7 | i | i
CCOC(=O)CCCCCC(=O)Nc1ccc2c(c1)C(=O)N([C@@H](C)CO)C[C@H](C)[C@H](CN(C)C(=O)Nc1ccc(F)cc1)OCCCC[C@H](C)O2 | 0% | i | 27% | -9 | -21% | 22µM*
CC(C)CCOc1ccc(/C=C(/C#N)c2nc3ccccc3[nH]2)cc1 | . | . | . | 5 | . | .
CC(C)(C)OC(=O)N/N=C/c1cccc(Cl)c1Cl | . | . | . | 2 | . | .
Cc1nn(CC(=O)Nc2cccc(C(F)(F)F)c2)c(=O)c2cccn12 | 6.3µM* | i | 1% | -1 | i | i
Nc1cccc2cccc(S(=O)(=O)O)c12 | . | . | . | 70 | . | .
COc1ccc(C(=O)Oc2cccc(C)c2C)cc1Br | . | . | . | 11 | . | .
Cc1c(OCc2ccccc2)cccc1OCc1ccccc1 | -11% | i | 0% | 3 | -13% | i
